# A selection: hits, their analogues and other compounds. The true share with any hit is near 11%.
# USP28 block: human USP28 deubiquitinase inhibition. Q96RU2. AID 1645857. purified USP28, Ub-rhodamine cleavage fluorescence, 30 min. 47,000 tested, 3% active. inhibition, % at 25 µM
# USP17 inh: inhibitors of human USP17 deubiquitinase. A8MUK1. purified USP17, Ub-rhodamine cleavage fluorescence, 3 h. inhibition, % at 50 µM. 47,000 tested, 6.5% active
# Target sequence (A8MUK1 whole entry, looked up): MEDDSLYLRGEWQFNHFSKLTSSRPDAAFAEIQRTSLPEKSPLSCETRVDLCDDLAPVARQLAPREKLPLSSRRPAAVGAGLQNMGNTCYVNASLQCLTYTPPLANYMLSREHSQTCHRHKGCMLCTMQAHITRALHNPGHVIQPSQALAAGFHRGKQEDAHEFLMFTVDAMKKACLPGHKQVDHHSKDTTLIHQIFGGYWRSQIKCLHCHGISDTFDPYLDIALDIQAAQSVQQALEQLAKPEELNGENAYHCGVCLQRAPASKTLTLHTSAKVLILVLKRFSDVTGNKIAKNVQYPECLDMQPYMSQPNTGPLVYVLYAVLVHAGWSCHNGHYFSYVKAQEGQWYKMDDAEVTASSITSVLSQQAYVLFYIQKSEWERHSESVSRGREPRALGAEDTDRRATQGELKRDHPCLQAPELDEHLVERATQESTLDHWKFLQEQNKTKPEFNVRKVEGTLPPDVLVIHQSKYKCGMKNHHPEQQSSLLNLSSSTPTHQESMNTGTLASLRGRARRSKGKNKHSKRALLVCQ
# USP30 block: human USP30 deubiquitinase inhibition; 47,000 tested, 5.3% active; AID 1645860; inhibition, % at 25 µM; Q70CQ3; purified USP30, Ub-rhodamine cleavage fluorescence
# * hit, by the source's call; i = inactive; . = no result given. Cut-off read from the data, not from the text of the source: active = inhibition above about 30%; inactive = the rest.
SMILES,USP28 block,USP17 inh,USP30 block
CC(=O)Nc1ccc(NC(=O)c2ccc(N3C(=O)N4CCc5c([nH]c6ccccc56)[C@@]4(C)C3=O)cc2)cc1,31*,0,-59
Cc1c(C(=O)NCC2(N3CCCCC3)CCCCC2)oc2c1ccc1ccccc12,-43,-24,-128
COCCNC(=O)c1nc(-c2cn(-c3ccccc3)cn2)n2ccccc12,-25,-85,-102
COc1ccccc1CNC(=O)c1sc2nc(C)cc(C)c2c1-n1cccc1,15,12,25
COCCCn1c(-c2ccc([N+](=O)[O-])cc2)nc2c(c(=O)c3ccccc3n2C)c1=O,1,10,-10
O=C1NCCCn2cc(S(=O)(=O)NC3CCCCC3)cc21,1,-13,-83
Cn1nc2c(c1C(=O)N1CCCC(c3ccc(C(=O)N4CCCC4)cn3)C1)CCCC2 (configuration not stated),11,13,18
Cc1cc(C)cc(-n2ccn3c(CCC(=O)Nc4ccc(F)cc4)nnc3c2=O)c1,16,22,49*
CC(OC(=O)c1ccc(N2CCCC2=O)cc1)C(=O)Nc1ccc2c(c1)OCO2 (configuration not stated),-5,15,-32
CS(=O)(=O)N1CCC(=O)N(Cc2ccc(Cl)cc2)c2ccccc21,8,13,10
O=C(Nc1ccc2c(c1)OCCO2)C1CN(C(=O)c2ccc3c(c2)OCO3)C1,43*,0,5
c1ccc(-c2nnc3n2-c2ccccc2SC3)cc1,15,17,31*
Cc1ccc(S(=O)(=O)N2CCCCC2)cc1NC(=O)c1ccc(C#N)cc1,4,-33,-14
CCOCC1CN(C(=O)c2ccncn2)Cc2cn(C)nc21 (configuration not stated),-13,-17,-58
Cc1nc2cc(C(=O)NCCC3=CCCCC3)ccc2n1-c1cccc(F)c1,40*,8,73*
Cc1ccc2oc(=O)c(S(=O)(=O)N3CCCCC3)cc2c1,9,61*,25
Cc1cc(=O)n(CC(=O)N2CCCCC2)c2c1c(C)nn2-c1ccccc1,-3,7,-13
CCn1c(=O)c(C(=O)Nc2cccc(F)c2)nc2ccccc21,0,-18,4
CC(=O)Nc1ccc(-n2cnc(C(=O)NC3CCCC3)c2)nc1,1,-7,-1
COc1ccc(-c2cnc([C@@H]3COCCN3C3CCOCC3)[nH]2)cc1,5,-71,-6
COc1ccc(CN(C)Cc2cc(=O)c3cc(Cl)ccc3[nH]2)cc1OC,-3,-6,2
Cn1cc(S(=O)(=O)Nc2ncn(Cc3cccc(Cl)c3)n2)cn1,0,1,3
CC(=O)C1C(c2cccnc2)C2(C(=O)c3ccccc3C2=O)C2C=Cc3ccccc3N12 (configuration not stated),-232,-182,i
COc1ccccc1/C=C/C(=O)NC(Cc1ccccc1)c1nc2ccccc2[nH]1 (configuration not stated),-2,45*,-89
COc1ccc2c(C)cc(SCC(=O)Nc3nsc(-c4ccc(C)cc4)n3)nc2c1,55*,60*,82*
SMILES,USP28 block,USP17 inh,USP30 block
O=C(CCC1CCCN(c2cc(NC3CC3)ncn2)C1)NCc1ccccc1F (configuration not stated),-14,-35,-112
Cc1cc2cc(CN(Cc3ccc4c(c3)OCO4)C(=O)Nc3ccccc3)c(=O)[nH]c2cc1C,-105,13,-285
CC(=O)N1CCOc2cc(S(=O)(=O)N3CCCC3c3cc(C)no3)ccc21 (configuration not stated),52*,7,20
COc1ccccc1CNC(=O)CN1C(=O)CSc2cccn2-c2ccccc21,-3,-16,-14
O=C(c1ccc2c(c1)N(Cc1ccc(F)cc1)C(=O)c1ccccc1S2=O)N1CCN(c2ccccn2)CC1 (configuration not stated),26,16,40*
CCc1cccc2c(C(=O)COC(=O)C(NC(=O)c3cccc(S(=O)(=O)N4CCOCC4)c3)C(C)C)c[nH]c12 (configuration not stated),1,10,-28
COc1ccc(CCNc2cc3n(c(=O)n2)CCc2cc(OC)c(OC)cc2-3)cc1OC,-20,-12,-46
COc1ccc(CCC(=O)Nc2ccc3c(c2)Sc2ccccc2C(=O)N3C)cc1,32*,.,39*
COc1ccc(CCn2c(-c3ccccc3C)nc3c(c(=O)c4ccccc4n3C)c2=O)cc1,5,.,6
O=C(Nc1cc(=O)[nH]c2nc(COc3ccccc3)nn12)c1ccc(Cl)cc1,-39,.,-137
CCc1ccc(CN(C)C(=O)c2ccc(NS(=O)(=O)c3ccc(F)c(F)c3)cc2)cc1,24,27,41*
O=C(CCc1ccc(S(=O)(=O)N2CCOCC2)cc1)NC(c1ccccc1)c1ccccc1,11,6,30
